Screening results from PubChem BioAssay.
TIM10 inh = growth inhibitors of isogenic TIM10 control yeast, primary screen, counter-screen for tim10-1 yeast inhibitor project, luminescence, uHTS. inhibition, % at 10 µM. S. cerevisiae TIM10 strain growth, BacTiter-Glo luminescence, 24 h. AID 463195, 2010. 330,000 compounds, 1.4% hits;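 active = inhibition of 40% or more at the single tested concentration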;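 also: wild-type TIM10 isogenic control strain grown at permissive 25 °C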
V-ATPase pH = regulators of yeast V-ATPase proton pumping, primary screen, pHLuorin cytosolic pH fluorescence. response, % at 10 µM. S. cerevisiae. AID 504577, 2011. 350,000 compounds, 0.37% hits; in the data active = response mostly above about 7.3%, no sharp cut-off; inactive = mostly below about 5.4%; also: actives read high
tim10-1 inh = growth inhibitors of tim10-1 mutant yeast, primary screen, luminescence, uHTS; inhibition, % at 20 µM; 330,000 compounds, 2.2% hits; S. cerevisiae tim10-1 ts strain growth, BacTiter-Glo, 24 h;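 active = inhibition of at least 40%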;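 also: mutant grown at 25 °C; 0% = DMSO wells with yeast and 100% = wells holding no yeast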
tim23-1 inh = growth inhibitors of tim23-1 mutant yeast, primary screen, luminescence, uHTS. S. cerevisiae tim23-1 growth, BacTiter-Glo luminescence, 24 h. inhibition, % at 20 µM. 330,000 compounds, 1.3% hits. AID 463212, 2010;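 active = growth inhibition of the mutant yeast at or above 50%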;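 also: temperature-sensitive mutant grown at 25 °C; plate controls were DMSO-treated mutant yeast for no effect and medium wells lacking yeast for full effect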
PfHsp90 set2 = growth inhibition of PfHsp90-expressing yeast, primary screen, antimalarial PfHsp90 inhibitor project, S. cerevisiae, BacTiter-Glo luminescence, single point, set 2. 310,000 compounds, 0.32% hits. inhibition, % at 9.4 µM. AID 504621, 2011. BacTiter-Glo ATP, 48 h; yeast lacking PDR1 and PDR3 efflux regulators;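 active = every replicate shows inhibition above about 80%, whatever the replicate mean, limit read from the data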;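 also: 0% = DMSO neutral controls and 100% = 20 µM radicicol positive controls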
SKKanGAS inh = S. pyogenes SKKanGAS growth inhibitors in kanamycin, primary screen, streptokinase expression inhibitor project, SKKanGAS strain, BacTiter-Glo luminescence | inhibition, % at 7.5 µM | 6 h | 300,000 compounds, 1.3% hits;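 active = mean replicate score, as percent of positive control median, at least 50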;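 also: strain carries kanamycin resistance gene driven by streptokinase promoter and grows in 40 µg/ml kanamycin; loss of luminescence reflects streptokinase promoter inhibition or plain growth inhibition; 0% = median of DMSO wells and 100% = positive control at its reference dose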
tim10-1 conf = growth inhibitors of tim10-1 mutant yeast, confirmation, single concentration, luminescence, S. cerevisiae. inhibition, % at 20 µM. AID 463213, 2010. shares compounds with tim10-1 inh. S. cerevisiae tim10-1 ts strain growth, BacTiter-Glo, 24 h. 7,400 compounds, 56% hits;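 active = inhibition of yeast growth at or above a set limit in either of two repeat tests at 20 µM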;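 also: tim10-1 mutant grown at permissive 25 °C to find synthetic lethal compounds; 0% = DMSO yeast wells and 100% = medium wells without yeast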
* = called active by the depositor; / = not tested or not shown. Sampled rows, rich in hits. Any-hit rate of the full collection: about 4.6%.

SMILES	TIM10 inh	V-ATPase pH	tim10-1 inh	tim23-1 inh	PfHsp90 set2	SKKanGAS inh	tim10-1 conf
CCOC(=O)/C=C/C(=O)Nc1ccccc1C(=O)NC1CCCCC1	38	-2	46*	33	-8	-7	22
O=C(NC(=S)NCCO)c1sc2ccccc2c1Cl	1	-2	5	13	-37	-2	/
CCOC(=O)C1(CCc2ccccc2)CCN(C(=O)CCc2cnn(C)c2)CC1	15	0	42*	27	-19	-16	30*
C=CCN1C(=O)C(CC(=O)Nc2ccc(OCCC)cc2)N(CCCN2CCN(Cc3ccccc3)CC2)C1=S (stereo not drawn)	5	-2	35	17	-17	7	/
O=C(Nc1cc(S(=O)(=O)N2CCOCC2)ccc1N1CCCCC1)c1ccccc1	13	1	16	31	/	/	/
CCN1Cc2c(/C=C/c3ccccc3)nc3ccc(OC)cc3c2N(c2cccc(Cl)c2)C1	24	-1	31	30	0	9	/
COc1ccc(C(=O)Nc2cc3c(cc2N2CCCCC2)n(C)c(=O)n3C)cc1OC	12	-3	48*	48	-20	3	8
Cc1ccccc1NC(=S)N(Cc1ccccn1)Cc1ccccc1Cl	27	0	45*	36	-4	-4	34*
NNC(=O)Cc1cccc2ccc(Cl)cc12	/	4	/	/	/	/	/
N/C(=N\OC(=O)CCCOc1ccccc1)c1ccc([N+](=O)[O-])cc1	28	-1	55*	23	16	-8	42*
COc1cc(OC)cc(C(=O)NNC(=O)CCC(=O)c2cc(C)sc2C)c1	0	-3	-5	15	-7	/	/
CC(OC(=O)Cc1n[nH]c(=O)c2ccccc12)C(=O)Nc1ccccc1[N+](=O)[O-] (stereo not drawn)	2	-3	11	0	13	-2	/
COc1ccc(S(=O)(=O)N2CCN(Cc3ccccc3)CC2)cc1	12	-4	48*	41	11	-2	31
CCCN1C(=O)c2ccc(C(=O)Nc3cc(C)ccc3O)cc2C1=O	3	-2	44*	48	26	2	25
CCN(CC)CCC(=O)c1ccc(F)cc1	3	-2	20	24	29	4	/
CC(=O)c1sc(N/N=C\c2c(O)ccc3ccccc23)nc1C	10	-2	42*	23	11	50*	-10
N/C(Cc1ccc([N+](=O)[O-])cc1)=N\OC(=O)Cc1ccccc1	14	-1	51*	15	-1	0	41*
COc1cccc(/C=C2\CCc3ccccc3C2=O)c1	10	-2	28	38	-6	26	/
C=C(C)c1cccc(C(C)(C)NC(=O)Nc2ccc(C(C)=O)cc2)c1	14	0	43*	34	9	8	22
CCOC(=O)c1cnc2c(-c3ccccc3OC)c(C)nn2c1C	16	-2	5	26	19	-16	/
COc1ccc([C@H]2[C@H](C(=O)C(C)(C)C)N3N=Cc4ccccc4C3C23C(=O)OC(C)(C)OC3=O)cc1 (stereo partly drawn)	10	-2	35	15	5	3	/
CCOC(=O)C1CCN(C(=O)c2ccccc2)c2scc(-c3ccccc3)c2C1=O (stereo not drawn)	/	0	/	/	/	/	/
CC(C)(C)c1ccc(-c2n[nH]c(=S)n2Cc2ccccc2)cc1	29	0	45*	37	17	4	38*
Cc1cc(=O)[nH]c2c1c(C)nn2-c1ccccc1	4	-1	-9	-8	/	-4	/
Cc1cc(C)nc(/N=C(\N)Nc2ccccc2-c2ccccc2)n1	2	-1	25	1	-47	-1	/
